PP1 inh: counter-screen for PP5 inhibitors: inhibitors of human PP1-alpha; P62136; purified PP1alpha, OMFP fluorescence; inhibition, % at 6.7 µM; 0.9% of 320,000 active;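 active means inhibition above the mean inhibition of all tested compounds plus 3 SD, computed separately for each screening campaign, cut at about 15% in these data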
B2AR ag: human beta-2 adrenergic receptor agonism by FAP; P07550; Am2.2-beta2AR cells, FAP receptor internalization, flow cytometry; response, % (no concentration beside the values); 0.43% of 340,000 active; AID 504454;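 active means response above a set limit, near 3 SD of response in nonfluorescent compounds, cut at about 42% in these data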
GRK2 aptamer HTS: human GRK2 inhibition via aptamer displacement. P25098. bead flow cytometry, FAM-aptamer displacement from GRK2. inhibition of aptamer binding, % at 10 µM. 0.59% of 330,000 active. AID 488847;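 active means inhibition of aptamer binding above 40%, roughly 3 SD of noise, on plates passing a quality check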;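 further: median bead fluorescence of bound FAM aptamer so fluorescent compounds give negative values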
Target sequence (P25098 whole entry, looked up): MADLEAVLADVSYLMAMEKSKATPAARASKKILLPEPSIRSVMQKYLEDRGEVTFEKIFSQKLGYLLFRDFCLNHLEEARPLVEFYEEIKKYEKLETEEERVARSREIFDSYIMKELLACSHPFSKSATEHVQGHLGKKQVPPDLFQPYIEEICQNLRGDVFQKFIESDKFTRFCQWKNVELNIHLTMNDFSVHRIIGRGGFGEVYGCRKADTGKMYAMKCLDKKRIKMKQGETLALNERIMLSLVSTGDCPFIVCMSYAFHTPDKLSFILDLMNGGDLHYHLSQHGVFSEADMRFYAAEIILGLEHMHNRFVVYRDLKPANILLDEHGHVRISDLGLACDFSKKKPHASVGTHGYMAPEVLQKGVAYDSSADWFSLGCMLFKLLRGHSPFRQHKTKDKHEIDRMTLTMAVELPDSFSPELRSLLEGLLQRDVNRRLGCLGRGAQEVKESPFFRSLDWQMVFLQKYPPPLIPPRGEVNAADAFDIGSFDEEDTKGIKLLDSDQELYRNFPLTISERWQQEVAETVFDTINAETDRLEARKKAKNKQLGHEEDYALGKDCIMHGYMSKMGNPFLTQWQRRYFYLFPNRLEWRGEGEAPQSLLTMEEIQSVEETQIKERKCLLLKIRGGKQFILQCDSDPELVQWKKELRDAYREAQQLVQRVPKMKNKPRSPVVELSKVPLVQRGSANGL
NadD inh: blocks S. aureus nicotinate mononucleotide adenylyltransferase; purified NadD enzyme, colorimetric absorbance read-out; inhibition, % at 20 µM; 0.78% of 360,000 active; in the data active means inhibition above about 26%
Granule exo inh: blocks lytic granule exocytosis. TALL-104 LAMP-1 surface exposure, flow cytometry; cells stimulated with thapsigargin and PMA. inhibition, % at 10 µM. 0.66% of 360,000 active;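 active means inhibition above about 55%, limit read from the data; inconclusive means no clear call, values can overlap the other calls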
NadD conf: NadD (S. aureus) inhibition, single concentration confirmation. AID 624309. purified S. aureus NadD, colorimetric enzyme assay. inhibition, % at 20 µM. 13% of 2,000 active. shares compounds with NadD inh; in the data active means inhibition mostly above about 42%, no sharp cut-off; inactive means mostly below about 42%
Each line names hits and unclear results; the compound was inactive in the other large screens (follow-up assays come after a bar, where shown). Sampled rows, rich in hits. Any-hit rate of the full collection: about 2.9%.

C#CCN(C[C@@H]1[C@@H](OC(=O)Nc2cccs2)[C@@H](OC(=O)Nc2cccs2)Cn2c(=O)n(CCCCCC)c(=O)n21)S(=O)(=O)c1ccc(C)cc1	NadD inh 30 (no result: PP1 inh, B2AR ag, GRK2 aptamer HTS) | NadD conf inactive
COc1ccccc1Nc1ncc(-c2cccs2)s1	NadD inh 40 | NadD conf inactive
O=C(N/N=C/c1ccc([N+](=O)[O-])o1)c1cn(-c2ccccc2)nc1-c1ccc(Cl)cc1	NadD inh 36 | NadD conf inactive
O=c1[nH]cnc2c1cnn2Cc1ccccc1	none
O=C1CC(c2ccco2)CC(O)=C1C=NCC1CCNCC1 (centres undefined)	NadD inh 34 | NadD conf inactive
O=C(CCCN1C(=O)/C(=C/c2ccccc2Cl)SC1=S)Nc1ccccn1	none
CCC(=O)NCCc1nc2cc(NC(=O)c3ccc(OC)cc3)ccc2n1C	none
CCOc1ccc(N2C(=O)/C(=C\c3ccc(O)c(OC)c3)S(=O)(=O)C2c2cccc([N+](=O)[O-])c2)cc1 (centres undefined)	NadD inh 43 | NadD conf 62
COc1ccc2c(c1)nc(-c1cccc(Br)c1)c(=O)n2C(c1ccccn1)c1nc2ccccc2[nH]1 (centres undefined)	NadD inh 46 (no result: PP1 inh, B2AR ag, GRK2 aptamer HTS) | NadD conf inactive
Cc1ccc(NC(=O)C2(c3ccccc3)CCCC2)nc1	NadD inh 32 | NadD conf inactive
CC[C@H](C)/C=C(C)/C=C/C(=O)Cc1cc(O)c(C)c(O)c1C=O	NadD inh 33 | NadD conf inactive
O=C(N/N=C/c1cc([N+](=O)[O-])ccc1Cl)c1cc(-c2ccccc2)nc2ccccc12	NadD inh 36 | NadD conf inactive
Cc1ccc(C)c2nc3sc(C(=O)N4CCCc5ccccc54)c(N)c3cc12	NadD inh 32 | NadD conf inactive
COc1ccc(/C=C2\Oc3cc(OCC(N)=O)ccc3C2=O)cc1OC	none
COc1cc(Cl)ccc1OCc1cc(C(=O)NCCCN2CCCC2=O)no1	none
Cc1ccc(-c2ccc(=O)n(CC(=O)NCCN(CC(C)C)CC(C)C)n2)cc1	none
COc1ccc(C(O)c2ncc(-c3ccccc3)[nH]2)c(OC)c1 (centres undefined)	none (no result: PP1 inh, B2AR ag, GRK2 aptamer HTS)
CCOC1=C2[C@@H](CN(S(=O)(=O)c3ccc(C)cc3)[C@H]2c2cccc3ccccc23)[C@H]2C(=O)N(C3CCCCC3)C(=O)[C@H]2C1	none (no result: PP1 inh, B2AR ag, GRK2 aptamer HTS)
Cc1nn(-c2ccccc2)c(N2CCCC2)c1/C=N/NC(=O)c1cccc(S(=O)(=O)Nc2ccc(Cl)cc2)c1	NadD inh 53 | NadD conf 55
CCOC(=O)C1(CC2CC2)CCN(C(=O)c2ocnc2C)CC1	none
CCOc1ccccc1NC(=O)CCc1nnc2ccc(N3CCC4(CC3)OCCO4)nn12	none
O=C(NNc1nc(-c2ccccc2)c2cc(Br)ccc2n1)c1ccc(S(=O)(=O)N2CCCCC2)cc1	NadD inh 37 | NadD conf inactive
COc1ccccc1-c1cnc(C(O)c2cc(C)c(OC)c(C)c2)[nH]1 (centres undefined)	none (no result: PP1 inh, B2AR ag, GRK2 aptamer HTS)
O=C(Cn1cnc([N+](=O)[O-])c1)Nc1ccc(F)c(Cl)c1	none (no result: PP1 inh, GRK2 aptamer HTS)
COc1ccc(/C=C2\Sc3ccc(C(=O)NCCN4CCCCCC4)cc3N(C)C2=O)cc1	NadD inh 47 | NadD conf inactive
CCC(=O)Nc1ccc(N2CCOCC2)c(S(=O)(=O)Nc2ccc(OC)cc2)c1	none
COc1ccc(OC)c(NC(=O)/C=C/c2ccc(S(=O)(=O)N3CCOCC3)cc2)c1	none (no result: PP1 inh, GRK2 aptamer HTS)
Cc1ccc(C)c(S(=O)(=O)NCc2ccc(C(=O)NCc3ccccn3)cc2)c1	none
CCCCCC(=O)Nc1nc(C)c(-c2csc(Nc3cc(Cl)ccc3OC)n2)s1	NadD inh 42 | NadD conf inactive
CCOc1ccc(CCN2C(=O)C(=O)N([C@@H](CC(C)C)CN3CCC[C@H]3CN3C(=O)C(=O)NC[C@@H]3Cc3ccccc3)C[C@@H]2Cc2ccccc2)cc1	NadD inh 34 (no result: PP1 inh, B2AR ag, GRK2 aptamer HTS) | NadD conf inactive
Cc1cccc(NC(=O)CSc2nc3ccccc3c3nc(CCc4c(C)n[nH]c4C)nn23)c1	none
COc1ccc(CNC(=O)c2ccc3c(c2)NC(=O)C(C)S3)cc1 (centres undefined)	none
CC(C)(C)c1ccc(NC(=O)c2ccc3c(c2)S(=O)(=O)c2ccccc2C3=O)cc1	NadD inh 28 | NadD conf inactive
CCOC(=O)[C@@H](C)N(Cc1ccc(OC)cc1)S(=O)(=O)N(Cc1ccccc1)[C@H](C(=O)OC)C(C)C	none
NC(=O)NC(CC(=O)OCC(=O)Nc1nnc(-c2ccccc2)o1)c1ccc(Cl)cc1 (centres undefined)	none (no result: PP1 inh, B2AR ag, GRK2 aptamer HTS)
COc1ccc(N/C=C2\C(=O)CCc3c2oc2cc(Cl)c(O)c(Cl)c32)cc1	NadD inh 44 | NadD conf inactive
COc1cc(/C=C/c2ccc3cccc(O)c3n2)c(Br)cc1O	NadD inh 28 | NadD conf inactive
O=C1Nc2cc(C(=O)NCCN3CCCCCC3)ccc2S/C1=C/c1ccccc1F	NadD inh 46 (no result: PP1 inh, B2AR ag, GRK2 aptamer HTS) | NadD conf inactive
O=C1Nc2cc(S(=O)(=O)N3CCCC3)ccc2N2CCCC12 (centres undefined)	none
CCOC(=O)C1=CCC(c2ccccc2Cl)N(S(=O)(=O)c2ccc(C)cc2)C1 (centres undefined)	none (no result: PP1 inh, B2AR ag, GRK2 aptamer HTS)
CS(=O)(=O)c1ccc(-c2nnc(NC(=O)c3ccc(S(=O)(=O)N4CCCC4)cc3)o2)cc1	none
N#C/C(=C\c1ccc(-c2ccc([N+](=O)[O-])cc2)o1)C(=O)Nc1nc(-c2cccs2)cs1	NadD inh 40 | NadD conf inactive
COc1ccc(NS(=O)(=O)c2ccc(NC(=S)NC(=O)/C=C/c3ccccc3)cc2)nn1	NadD inh 48 | NadD conf 54
N#C/C(=C\c1ccc(-c2cccc([N+](=O)[O-])c2)o1)C(=O)N1CCOCC1	none
C=CCn1c(C)cc(-c2csc(NC(=O)CCc3nc4ccccc4c(=O)[nH]3)n2)c1C	NadD inh 52 | NadD conf inactive
O=C1CCCC2=C1C1(CCCC1)N=C(Nc1nc3cc(-c4ccccc4)ccc3o1)N2	NadD inh 40 (no result: PP1 inh, B2AR ag, GRK2 aptamer HTS) | NadD conf inactive
Cc1cc(NC(=O)CSc2nc3c([nH]c4ccccc43)c(=O)n2-c2cccc(C(F)(F)F)c2)no1	NadD inh 44 (no result: PP1 inh, GRK2 aptamer HTS) | NadD conf inactive
O=C(NNC(=S)NC(=O)c1cccs1)c1ccc(NC(=O)c2ccccc2)cc1	NadD inh 32 | NadD conf inactive
N#C/C(=C/c1ccc(F)cc1)c1nnc(NC(=O)c2ccccc2)s1	NadD inh 36 | NadD conf inactive
O=C1NC[C@H](Cc2ccccc2)N(C[C@H]2CCCN2C[C@H](Cc2ccccc2)N2C[C@H](Cc3ccc(O)cc3)N(CCc3ccccc3)C(=O)C2=O)C1=O	none (no result: PP1 inh, GRK2 aptamer HTS)
Cc1ccccc1Nc1nc(-c2sc(NC(=O)c3ccco3)nc2C)cs1	NadD inh 32 | NadD conf inactive
CCOC(=O)c1cnc2ccc(OCC)cc2c1N1CCN(c2ccccc2OC)CC1	none
COC(=O)c1ccc(NC(=S)NC(=O)c2cc(-c3ccccc3)nc3ccccc23)cc1	none
C/C(=N\NC(=O)c1cccc(N/N=C(\C)c2ccc([N+](=O)[O-])cc2)c1)c1ccc([N+](=O)[O-])cc1	NadD inh 33 | NadD conf inactive
COc1ccc(-n2cccc2/C=C2\C(=N)N3N=C(C(C)C)SC3=NC2=O)cc1	none
Cc1cc(C)nc(NS(=O)(=O)c2ccc(NC(=O)Cc3ccccc3)cc2)n1	none
